Laboratory results published in the supplement of paper PMC3334620.
Whole data set: some 33,000 sequences, median “E-score (-0.5 to 0.5)” near -0.0034, cut for the highest 2% near 0.25. What follows is part of a selection rich in the highest values, with near analogues and random picks from the rest.

Each sequence was assayed against T1, Yap3 (UniProt P38749) (assay: PBM E-score (8-mer binding enrichment) (E-score (-0.5 to 0.5)); higher = stronger / more preferred TF binding). Details: protein concentration: 100 nM; construct: GST-full length.
T1 sequence: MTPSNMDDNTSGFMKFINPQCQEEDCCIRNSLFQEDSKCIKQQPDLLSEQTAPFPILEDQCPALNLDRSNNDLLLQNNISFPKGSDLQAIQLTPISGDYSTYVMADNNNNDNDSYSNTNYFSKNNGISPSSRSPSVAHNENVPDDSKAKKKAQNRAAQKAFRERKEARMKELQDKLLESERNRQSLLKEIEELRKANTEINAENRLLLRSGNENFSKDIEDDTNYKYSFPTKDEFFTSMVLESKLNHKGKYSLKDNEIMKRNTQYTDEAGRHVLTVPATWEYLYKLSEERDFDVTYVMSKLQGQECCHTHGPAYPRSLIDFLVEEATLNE
In short: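 Each ungapped eight-base word and its reverse complement, pooled, received an E-score from the Universal PBM Analysis Suite. Underlying scans, normalised with masliner, recorded fluorescent anti-GST bound to GST-tagged yeast transcription factors. These were applied at about 100-200 nM to universal all-10-mer Agilent arrays double-stranded by primer extension.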
CGACAGGA was tested, and the “PBM E-score” value was 0.0296. AATATGTC was tested, and the “PBM E-score” value was 0.111. With GTGTCGAA the “PBM E-score” value was -0.0549. In the case of ATCCCTGA, the “PBM E-score” value is reported as -0.0313. GTAATAGA was tested, and the “PBM E-score” value was 0.223. In the case of TATAAAAA, the “PBM E-score” value is reported as 0.265. For ATTGAATA, the “PBM E-score” value was 0.256. In the case of CAATATAA, the “PBM E-score” value is reported as 0.307. GTCGCACA was tested, and the “PBM E-score” value was -0.0581. GAACTAAA was tested, and the “PBM E-score” value was 0.0567. ATAGAAAA was tested, and the “PBM E-score” value was 0.217. CATATGAA was tested, and the “PBM E-score” value was 0.132. For GCATTACA, the “PBM E-score” value was 0.1. TCCTTTCA was tested, and the “PBM E-score” value was 0.062. GGACCGGA was tested, and the “PBM E-score” value was -0.112. With CTAATCAC the “PBM E-score” value was 0.271. With ATAGCGTG the “PBM E-score” value was -0.00896. For CCAAATTA, the “PBM E-score” value was 0.192. With GTACGTTA the “PBM E-score” value was 0.256. In the case of CTGACTAA, the “PBM E-score” value is reported as 0.392. With GACTAATA the “PBM E-score” value was 0.326. For CACCCATG, the “PBM E-score” value was -0.014. In the case of ACTACCTG, the “PBM E-score” value is reported as 0.0736. With AAAGAGCA the “PBM E-score” value was 0.132. With ATATAATG the “PBM E-score” value was 0.2. CATGTTGA was tested, and the “PBM E-score” value was 0.255. For GCGACAAA, the “PBM E-score” value was 0.0655. CTGGTATA was tested, and the “PBM E-score” value was -0.0636. With ATAAGTCA the “PBM E-score” value was 0.262. With ACAAAGTG the “PBM E-score” value was 0.0611. In the case of GTACGAAA, the “PBM E-score” value is reported as 0.173. CATGTAAG was tested, and the “PBM E-score” value was 0.155. With AATTAGAA the “PBM E-score” value was 0.0871. TCATTCGA was tested, and the “PBM E-score” value was 0.195. With GTTACTGA the “PBM E-score” value was 0.106. In the case of AATTGGGC, the “PBM E-score” value is reported as 0.0215. With GGGAAATA the “PBM E-score” value was 0.0786. With AATTAGTA the “PBM E-score” value was 0.369. For GTATAGTA, the “PBM E-score” value was 0.143. CTCTATTA was tested, and the “PBM E-score” value was 0.0839. For TCGATCCA, the “PBM E-score” value was -0.0884. With ACTATATC the “PBM E-score” value was 0.227. In the case of CTATAAAA, the “PBM E-score” value is reported as 0.0227. In the case of GATATTAC, the “PBM E-score” value is reported as 0.371. For AACTAAAA, the “PBM E-score” value was 0.148. With AATAATGA the “PBM E-score” value was 0.0556. For CCACATAC, the “PBM E-score” value was 0.249. With ATACCATC the “PBM E-score” value was 0.119. In the case of GGAAATTA, the “PBM E-score” value is reported as 0.332. With AAAATGAC the “PBM E-score” value was 0.13. With ATCTGTTG the “PBM E-score” value was -0.0152. AAATTATC was tested, and the “PBM E-score” value was 0.251. CAGAGAAA was tested, and the “PBM E-score” value was 0.278. With ATCCCATA the “PBM E-score” value was -0.106. With AATCTGCG the “PBM E-score” value was -0.0221. With GTAATGGA the “PBM E-score” value was 0.288. For CGCACTTA, the “PBM E-score” value was -0.0802. GTATCTGA was tested, and the “PBM E-score” value was 0.133. In the case of ACTCTACC, the “PBM E-score” value is reported as 0.0336. With AGCAAAGA the “PBM E-score” value was 0.0203. CAACGATA was tested, and the “PBM E-score” value was 0.0838. For CAAAGTCA, the “PBM E-score” value was 0.0697. In the case of GTACGTAA, the “PBM E-score” value is reported as 0.312. For CGCACACG, the “PBM E-score” value was -0.135. For AATATTAT, the “PBM E-score” value was 0.333. With GGAAAGAA the “PBM E-score” value was 0.0609. For AACGCGCC, the “PBM E-score” value was -0.0619. AAAGAGAT was tested, and the “PBM E-score” value was -0.0227. AGTAAATG was tested, and the “PBM E-score” value was 0.0753. AACTTTTC was tested, and the “PBM E-score” value was 0.0947. ATAGATTA was tested, and the “PBM E-score” value was 0.348. In the case of CGAATCGA, the “PBM E-score” value is reported as 0.301. With GGTATTTA the “PBM E-score” value was 0.104. In the case of CGGTTCGA, the “PBM E-score” value is reported as 0.0689. GACACTAA was tested, and the “PBM E-score” value was 0.064. For CGCTACTC, the “PBM E-score” value was -0.112. GGTAATAC was tested, and the “PBM E-score” value was 0.208. With CTTAATTA the “PBM E-score” value was 0.174. In the case of ACTATGTG, the “PBM E-score” value is reported as -0.0195. For AAGCCAGC, the “PBM E-score” value was -0.0187. For GATACTGA, the “PBM E-score” value was 0.0116. For CGTAATAG, the “PBM E-score” value was 0.314. For AATAGTTA, the “PBM E-score” value was 0.0935. With CTTTGTCA the “PBM E-score” value was 0.15. ATTACACC was tested, and the “PBM E-score” value was 0.215. CAACAGAA was tested, and the “PBM E-score” value was -0.0742. In the case of CACATTGC, the “PBM E-score” value is reported as 0.0928. For GTTTGTAA, the “PBM E-score” value was 0.0859. For CCCCGTCG, the “PBM E-score” value was -0.309. GGAATCTA was tested, and the “PBM E-score” value was 0.0443. With CAACATAC the “PBM E-score” value was 0.0807. In the case of GTAGACCA, the “PBM E-score” value is reported as -0.0918. ATGAAAAA was tested, and the “PBM E-score” value was 0.278. AAGAAAAA was tested, and the “PBM E-score” value was 0.059. CTAGTTAA was tested, and the “PBM E-score” value was 0.26. For CGATAGAA, the “PBM E-score” value was 0.0788. For GATAGACA, the “PBM E-score” value was 0.0506. AAGGCCCC was tested, and the “PBM E-score” value was -0.285. For AGCAATTC, the “PBM E-score” value was 0.134. In the case of ACCTTCAC, the “PBM E-score” value is reported as 0.00082. With CGCATTGA the “PBM E-score” value was 0.125. ACACCACA was tested, and the “PBM E-score” value was 0.0359. For ATTGAAAC, the “PBM E-score” value was 0.155. AATAGAAA was tested, and the “PBM E-score” value was 0.138. For AACTATTC, the “PBM E-score” value was 0.125. AGCGAGCC was tested, and the “PBM E-score” value was -0.122. TACTAAAA was tested, and the “PBM E-score” value was 0.255. In the case of CTAAATAA, the “PBM E-score” value is reported as 0.155. In the case of CTCCTACC, the “PBM E-score” value is reported as -0.275.
